Screening results deposited in PubChem by several laboratories.
Yeast superoxide: reduction of superoxide in aged yeast, primary screen, HTS; superoxide response (% of plate mean), % at 10 µM; 330,000 compounds, 0.18% hits; S. cerevisiae aged cells, superoxide DHE fluorescence; stronger effect = lower value;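 active means superoxide response under a set limit, about three screen SD below normal, cut at about 65% in these data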;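 further: yeast aged for seven days with compound at 30 °C before DHE staining; 100% = average MFI of all compound-treated wells on the plate with controls excluded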
A3A deaminase: APOBEC3A ssDNA deaminase inhibitors, primary screen, selectivity assay for APOBEC3G inhibitor project, biochemical, FAM/TAMRA oligo cleavage fluorescence | DNA dC->dU-editing enzyme APOBEC-3A (Homo sapiens), P31941 | recombinant A3A, FAM/TAMRA ssDNA deamination fluorescence | inhibition, % at 20 µM | 330,000 compounds, 0.41% hits | AID 493011, 2011;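 active means at least 40% inhibition at 20 µM here, with at most 30% in a related deaminase screen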;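 further: plate controls were A3A with DMSO for no effect and wells lacking A3A enzyme for full effect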
PfM18AAP inh: PfM18AAP inhibitors, malaria aminopeptidase, primary screen, biochemical, QFRET, recombinant enzyme. inhibition, % at 7.35 µM. 290,000 compounds, 1.2% hits. M18 aspartyl aminopeptidase (Plasmodium falciparum 3D7). H-Glu-NHMec fluorogenic cleavage;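 active means inhibition above the campaign mean inhibition over all tested compounds plus 3 SD, cut at about 28% in these data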;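 further: 0% = plate median of test compound wells and 100% = 2 mM ZnCl2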
APOBEC3G inh: APOBEC3G DNA deaminase inhibitors, primary screen, biochemical, fluorescence, single-stranded DNA substrate, uHTS; DNA dC->dU-editing enzyme APOBEC-3G (Homo sapiens), Q9HC16; recombinant A3G, ssDNA deamination FAM/TAMRA fluorescence; inhibition, % at 20 µM; 330,000 compounds, 0.28% hits; AID 493012, 2011;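 active means inhibition of at least 40% at 20 µM, with no more than 30% in the related APOBEC3A deaminase screen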;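 further: plate controls were DMSO wells with A3G for no effect and wells lacking A3G enzyme for full effect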
Target sequence (Q9HC16 whole entry, looked up): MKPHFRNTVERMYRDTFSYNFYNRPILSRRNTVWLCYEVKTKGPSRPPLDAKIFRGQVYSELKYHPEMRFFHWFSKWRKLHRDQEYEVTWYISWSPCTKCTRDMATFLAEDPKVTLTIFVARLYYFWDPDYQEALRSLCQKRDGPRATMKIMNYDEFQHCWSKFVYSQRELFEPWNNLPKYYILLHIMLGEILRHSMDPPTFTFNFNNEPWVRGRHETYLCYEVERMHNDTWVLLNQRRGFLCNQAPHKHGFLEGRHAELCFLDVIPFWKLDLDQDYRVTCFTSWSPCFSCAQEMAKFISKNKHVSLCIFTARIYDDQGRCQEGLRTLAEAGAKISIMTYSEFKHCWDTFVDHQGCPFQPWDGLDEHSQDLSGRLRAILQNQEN
CendR NRP1 mod: modulators of CendR peptide binding to NRP-1, primary screen, biochemical, fluorescence polarization, uHTS. 360,000 compounds, 0.85% hits. AID 602438, 2012. FAM-RPARPAR peptide binding to NRP-1. Neuropilin-1 (Homo sapiens), O14786. inhibition, % at 25 µM;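 active means inhibition or corrected inhibition above about 18%, plus a signal ratio from 0.5 to 1.5, limit read from the data, passing the limit was not always enough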
ALR inh: inhibitors of human ALR sulfhydryl oxidase, primary screen, biochemical, H2O2 detection, HRP-luminol luminescence, single point; FAD-linked sulfhydryl oxidase ALR (Homo sapiens), P55789; purified ALR, DTT oxidation; inhibition, % (test concentration not listed); 290,000 compounds, 3.8% hits; AID 485317, 2010;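 active means mean replicate inhibition above about 79%, with every replicate also reaching it, limit read from the data; inconclusive means only one of the two criteria met; inactive means mean below limit and not every replicate reaching it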
Target sequence (P55789 whole entry, looked up): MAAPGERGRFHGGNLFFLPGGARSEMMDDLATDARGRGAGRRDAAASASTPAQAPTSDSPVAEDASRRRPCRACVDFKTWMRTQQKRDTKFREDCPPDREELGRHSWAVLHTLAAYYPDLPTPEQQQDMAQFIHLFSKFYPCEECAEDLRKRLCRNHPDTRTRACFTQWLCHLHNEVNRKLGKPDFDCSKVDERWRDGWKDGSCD
* marks the source's active call; other numbers are inactive results; u = inconclusive; x = no result given. Rows were chosen to be rich in hits. Some 5.2% of all compounds tested hit in one or more screens of this group.

SMILES | Yeast superoxide | A3A deaminase | PfM18AAP inh | APOBEC3G inh | CendR NRP1 mod | ALR inh
COc1ccc(Cn2c(CO)cnc2SCC(=O)Nc2cccc(NC(C)=O)c2)cc1 | 123.8 | -5.9 | -11.6 | -3.1 | 6.9 | 99.2*
CCc1ccc(C2CC(=O)N3CN(c4ccccc4)CSC3=C2C#N)cc1 (stereo not drawn) | 97.3 | 0.2 | 24.3 | 39.6 | -46.9 | x
Cc1cc(-c2ccccc2)nc(N(C)N)c1S(C)(=O)=O | 89.3 | 0.0 | -12.4 | -4.5 | -2.4 | 1.8
O=C(c1cccc2nccnc12)N1CCCC(Nc2ccc(F)c(F)c2)C1 (stereo not drawn) | 90.8 | -0.7 | -1.5 | -5.3 | 16.3 | 7.0
COc1ccc2c(c1)c(/C=C/c1cc[n+](C)cc1)cn2C | 98.8 | 28.3 | 3.7 | -13.4 | 135.1 | x
O=C(CSc1nnc(C2CC2)n1C1CC1)c1ccc(F)cc1 | 93.1 | -2.9 | x | -4.4 | 9.7 | u
CC(=O)NC12CC3CC(C1)CC(C(=O)Nc1nc4ccc(F)cc4s1)(C3)C2 | 104.1 | 2.9 | 20.9 | 1.1 | -9.9 | 86.2*
CCCCCOc1ccc(/C=N/NC(=O)c2nnn(-c3nonc3N)c2CN2CCCCCC2)cc1 | 94.0 | -2.2 | x | -1.1 | -2.0 | 0.1
COc1ccc(NCc2nnc(SCC(=O)NCc3ccccc3)n2-c2ccccc2OC)cc1 | 93.8 | -5.1 | 3.6 | -7.2 | 29.1* | 24.6
CCc1cc(=O)n2[nH]c(C)c(-c3ccc(OC)cc3)c2n1 | 96.7 | -7.4 | -7.7 | -6.7 | 13.6 | 32.5
COc1ccc(/C=N/NC(=O)c2ccco2)cc1Cn1nc(C)cc1C | 115.6 | -1.0 | -5.5 | -0.4 | -27.4 | 77.2*
COc1ccc(-c2oc3cc(OC(C)=O)cc(OC(C)=O)c3c(=O)c2OC)cc1 | x | x | x | x | 3.1 | x
CN(C)c1ccc(C(=S)N2CCN(c3ccccc3)CC2)cc1 | 109.7 | -5.1 | 3.3 | -4.9 | 3.9 | 99.2*
CCOc1ccc2nc(N3C(=O)C(O)=C(C(=O)c4ccco4)C3c3ccco3)sc2c1 (stereo not drawn) | 81.3 | 31.7 | x | 11.6 | -30.7 | 5.6
Cc1ccnc(NC(=O)c2cc3ccccc3oc2=O)c1 | 100.2 | -5.4 | -5.8 | -4.2 | 9.0 | -55.3
CC(=O)/C=C/c1ccc2ccccc2n1 | 104.1 | -2.7 | -7.7 | -5.9 | 2.6 | 97.6*
COc1ccc(CNC(=O)[C@@H](Cc2ccccc2)NC(=O)CC[C@H]2O[C@@H](n3ccc(=O)[nH]c3=O)[C@H](O)[C@@H]2O)cc1 | x | x | x | x | -1.7 | x
CCOc1ccc(C(=O)CCC(=O)N2CCN(c3ccc(O)cc3)CC2)cc1 | 92.0 | -8.7 | x | 10.1 | -1.7 | u
Cc1c(C(=O)N(C)C)c2ccc(Cl)cc2n1O | 110.8 | -3.2 | 9.5 | -2.6 | 1.7 | 98.5*
c1ccc(-c2cn3ccccc3n2)cc1 | x | x | x | x | -2.7 | x
CCCc1ccc(-c2c(C)sc(N)c2C#N)cc1 | 110.9 | -1.9 | 19.8 | -2.2 | 4.9 | 91.7*
CCCCNC(=O)c1ccccc1NC(=O)CN(c1ccccc1)S(=O)(=O)N(C)C | 99.4 | 6.4 | 1.3 | 3.9 | -13.1 | -0.9
Cc1csc(=Nc2ccccc2)n1C | 117.1 | -0.5 | -3.7 | -9.6 | 14.2 | 99.0*
COc1cccc(-c2nc(CS(=O)CC(=O)NCCCOC(C)C)c(C)o2)c1 (stereo not drawn) | 102.6 | -2.6 | -1.9 | -5.7 | 0.5 | 98.8*
COc1ccc(C2=CSC3=NCCN23)cc1F | 104.7 | -5.2 | 6.5 | -5.8 | 6.4 | 84.9*
SMILES | Yeast superoxide | A3A deaminase | PfM18AAP inh | APOBEC3G inh | CendR NRP1 mod | ALR inh
COc1cc(-c2nc3ccccn3c2/N=C/c2ccccc2)ccc1O | 101.4 | -7.8 | 7.7 | -2.6 | -1.2 | 84.4*
Cn1c(N)c(C(=O)CCl)c(=O)n(Cc2ccccc2)c1=O | x | -4.6 | 1.8 | -5.6 | -6.2 | 99.1*
Brc1csc(C=Nc2ccc3c(c2)OCCOCCOCCOCCO3)c1 | 106.9 | -8.6 | 8.5 | -7.8 | -1.6 | 99.6*
CC(=O)c1ccccc1-c1csc2ncnc(Sc3nnnn3C)c12 | 103.2 | -2.0 | x | -7.5 | 18.5 | 3.6
CCCCOc1ccc(C(=O)C(CN2CCOCC2)c2ccccc2)cc1 (stereo not drawn) | 98.3 | 0.2 | 5.8 | 0.7 | -9.3 | 5.6
CCCCN1C(=O)/C(=c2\sc3nc(=O)c(-c4ccccc4)nn3c2=O)c2ccccc21 | 82.5 | -1.9 | -38.3 | -2.4 | -7.3 | 96.8*
CCNC(=O)CCS(=O)(=O)c1ccc2ccccc2c1 | 98.6 | -0.1 | -4.1 | -10.4 | 10.2 | 98.6*
O=C(NCCCn1ccnc1)C(Cc1ccccc1)N1C(=O)c2ccccc2C1=O (stereo not drawn) | 85.8 | 5.1 | 29.5* | -1.8 | 13.0 | 5.9
C=CCn1c(-c2cccn(Cc3cccc(Cl)c3)c2=O)n[nH]c1=S | 119.4 | -4.7 | 0.4 | 25.9 | 1.5 | 3.5
CC(C)Nc1nc(NC(C)C)nc(Oc2ccc(/C=N/O)cc2)n1 | 86.0 | -0.5 | -9.2 | 1.3 | -1.7 | x
O=C1c2ccccc2C(=O)N1Nc1ccc([N+](=O)[O-])cc1[N+](=O)[O-] | 100.7 | -3.8 | 0.3 | 2.8 | 12.3 | x
COC(=O)C[C@@H]1CC[C@@H](NS(=O)(=O)c2cccc(OC)c2)[C@@H](CO)O1 | x | x | x | x | -1.3 | x
CN(C)/C(Cn1cncn1)=C1/N=C(c2ccccc2)OC1=O | 102.4 | -2.9 | 5.9 | -6.1 | 0.8 | -0.2
CCCc1ncc(C[n+]2ccccc2C)c(N)n1 | 102.3 | 0.9 | x | -3.6 | -2.2 | -14.5
COc1ccc(S(=O)(=O)Nc2c(C(=O)O)[nH]c3ccc(OC)cc23)cc1 | 95.5 | -1.1 | -3.1 | -2.5 | 5.6 | 97.7*
Nc1ccccc1C(=O)NNC1=C(C(=O)C(F)(F)F)CCC1 | 99.9 | -2.2 | -3.5 | -2.9 | -1.1 | 47.1
Cc1c(NC(=O)COC(=O)COc2ccc(Nc3ccccc3)cc2)c(=O)n(-c2ccccc2)n1C | 96.1 | 1.8 | 12.4 | -6.2 | 10.0 | 99.3*
Cc1[nH]n(-c2ccccc2)c(=O)c1N=Nc1cccc([N+](=O)[O-])c1 | 100.8 | -2.4 | 0.8 | -10.5 | -3.1 | 0.7
Cn1c(Cn2c(=O)sc3ccccc32)nnc1SCC(=O)Nc1ccccc1 | 93.3 | 0.0 | -6.6 | 2.1 | 6.0 | -7.0
CC(=O)Oc1ccc(C(=O)c2ccccc2)c(OC(C)=O)c1 | 101.6 | -1.5 | 2.7 | -3.1 | 7.8 | 98.2*
Oc1cccc(NC(=S)N=Nc2c(O)[nH]c3ccccc23)c1 | 107.5 | 3.5 | 23.1 | -3.1 | 3.2 | 98.7*
